Data on four molecules can be found in PubChem BioAssay.

Active and inactive are the calls of the source. Unless noted, the rule behind the calls is not given here.

The test system of assay [1] is Wnt5a (protein binding on small-molecule microarray). Description: small molecules binding Wnt5a protein – biophysical, small-molecule microarray, 635/667 nm fluorescence, primary screen (AID 1142).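 Note: fluorescence read at 667 nm with signal to noise per printed feature.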 The settings on record: 635 nm fluorescence, higher = more signal.
The nature of assay [2]: ATP-based viability of Huh7 replicon cells – cell-based, CellTiter-Glo luminescence, basal, 48 h, cytotoxicity control for HCV replication inhibitor project, primary screen (AID 1143).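 Note: Huh7 hepatoma cells carrying a hepatitis C replication reporter with no stimulus; test concentration not given here.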 The settings on record: higher = more signal, called active from +8 up or from −8 down. A general note: Replicon systems follow genome replication, usually without infectious particles.
The nature of assay [3]: Pseudomonas biofilm growth suppression – PAO1 strain, BacTiter-Glo luminescence, LB-PBS, primary screen (AID 1144). Particulars: P. aeruginosa PAO1 biofilm, 12 h, higher = more signal.
Assay [4] in a line: basal CRE-LacZ reporter activity in PC12 – cell-based, unstimulated, primary screen (AID 1145). The settings on record: no forskolin, luminescence, 4.5 h, higher = more signal, called active from +8 up or from −8 down.
Assay [5] in a line: forskolin-driven CRE-LacZ activity in PC12 – cell-based, CRE-LacZ reporter, forskolin-stimulated, primary screen (AID 1146).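 Note: PC12 cells with 6xCRE LacZ reporter stimulated by forskolin 10 µM; beta-galactosidase reporter signal reflecting CREB driven transcription.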 Particulars: luminescence, 4.5 h, higher = more signal, called active from +8 up or from −8 down.
For assay [6], the target named is Streptavidin (Streptomyces avidinii) (UniProt P22629). As to the kind of experiment: compounds binding control protein streptavidin – biophysical, small-molecule microarray, 635/667 nm fluorescence, artefact control for SMM compound annotation, primary screen (AID 1147).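 Note: signal reflects streptavidin binding to arrayed compounds as a control protein.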 The settings on record: higher = more signal.
Assay [7] in a line: probe aInhba binding on compound microarray – biochemical, small-molecule microarray, 635/667 nm fluorescence, primary screen (AID 1148).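 Note: score merges 667nm spot fluorescence with signal-to-noise for antibody binding to printed compounds.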 Particulars: higher = more signal.
For assay [8], the target named is Torsin-1A (Homo sapiens) (UniProt O14656). As to the kind of experiment: TOR1A wild-type binding on microarray – cell lysate, small-molecule microarray, lysate, 635/667 nm, primary screen (AID 1149). The settings on record: COS7 hTOR1A-WT lysate, 635 nm fluorescence, higher = more signal.
For assay [9] the target is unchanged. As to the kind of experiment: torsin A mutant lysate binding on microarrays – cell lysate, small-molecule microarray, COS7 lysate, 635/667 nm fluorescence, primary screen (AID 1150).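 Note: score pools 667 nm emission and signal to noise measuring lysate protein binding.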 Particulars: COS7 hTOR1A mutant lysate, 635 nm fluorescence, higher = more signal.
Assay [10] deals with Sonic hedgehog protein (Shh). Description: Sonic hedgehog microarray binding compounds – biochemical, small-molecule microarray, 635/667 nm fluorescence, primary screen (AID 1151).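 Note: Shh protein binding to compounds spotted on small-molecule microarray slides; score combines spot fluorescence intensity with signal-to-noise across triplicate slides.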 Particulars: 635 nm fluorescence, higher = more signal.
A short description of assay [11]: optical density shifts of acrAB sulA E. coli – strain DRC41, OD650, 48 h, E. coli filamentation inducer project, primary screen (AID 1152).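 Note: E. coli MC1000 strain DRC41 lacking acrAB efflux pump and sulA.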 The settings on record: higher = more signal, called active from +8 up or from −8 down.
Assay [12] can be described thus: probe aLefty1 binding on compound microarray – biochemical, small-molecule microarray, 635/667 nm fluorescence, primary screen (AID 1153).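 Note: score merges spot fluorescence with signal-to-noise ratio from the scanned slide images.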 Particulars: higher = more signal.
The nature of assay [13]: plasmodial surface anion channel blockers, osmotic lysis – cell-based, P. falciparum Indochina, OD700, 1 h, primary screen (AID 1154). The settings on record: P. falciparum Indochina infected RBC osmotic lysis, higher = more signal, called active from +8 up or from −8 down.
A short description of assay [14]: plasmodial surface anion channel blockers, osmotic lysis – cell-based, P. falciparum Indochina, OD700, 2 h, primary screen (AID 1155).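 Note: lysis reports solute entry through the parasite surface anion channel PSAC.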 The settings on record: P. falciparum Indochina infected erythrocytes, higher = more signal, called active from +8 up or from −8 down.
A short description of assay [15]: changes in parasitized red cell lysis, either direction – P. falciparum Indochina, OD700, 3 h, PSAC antagonist project, primary screen (AID 1156). Particulars: P. falciparum-infected erythrocytes, osmotic lysis, higher = more signal, called active from +8 up or from −8 down.
Assay [16] is described as follows: plasmodial surface anion channel blockers, osmotic lysis – cell-based, P. falciparum Indochina, OD700, 18 h, primary screen (AID 1157). The settings on record: P. falciparum Indochina infected erythrocytes, osmotic lysis OD700, 18 h; higher = more signal, called active from +8 up or from −8 down.
The nature of assay [17]: S6 kinase pathway phospho-S6 level changes – cell-based, A549, cytoblot, luminescence, serum-stimulated, primary screen (AID 1158).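 Note: serum-stimulated A549 lung adenocarcinoma cells; signal is phosphorylated S6 detected by cytoblot immunostaining with HRP secondary.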 Particulars: 5 h, higher = more signal.
For assay [18], the target named is NADPH oxidase 2 (Homo sapiens) (UniProt P04839). As to the kind of experiment: compounds shifting NOX2 Amplex Red fluorescence – cell-based, HEK293-NOX2, PMA-stimulated, NOX inhibitor project, primary screen (AID 1159). Note: test concentration not given here. The settings on record: 45 min, higher = more signal, called active from +8 up or from −8 down.
Assay [19] has as its target NADPH oxidase 4 (Homo sapiens) (UniProt Q9NPH5). Description: compounds shifting NOX4 Amplex Red fluorescence – cell-based, HEK293-NOX4, tetracycline-induced, NOX inhibitor project, primary screen (AID 1160). Particulars: HEK293-NOX4, Amplex Red H2O2 fluorescence, 45 min; higher = more signal, called active from +8 up or from −8 down.
Assay [20] addresses NADPH oxidase 5 (Homo sapiens) (UniProt Q96PH1). As to the kind of experiment: compounds shifting NOX5 Amplex Red fluorescence – cell-based, HEK293-NOX5, NOX inhibitor project, primary screen (AID 1161). The settings on record: HEK293-NOX5, ionomycin, 45 min, higher = more signal.

Sequence of NADPH oxidase 2 (Homo sapiens) (P04839 whole entry, looked up): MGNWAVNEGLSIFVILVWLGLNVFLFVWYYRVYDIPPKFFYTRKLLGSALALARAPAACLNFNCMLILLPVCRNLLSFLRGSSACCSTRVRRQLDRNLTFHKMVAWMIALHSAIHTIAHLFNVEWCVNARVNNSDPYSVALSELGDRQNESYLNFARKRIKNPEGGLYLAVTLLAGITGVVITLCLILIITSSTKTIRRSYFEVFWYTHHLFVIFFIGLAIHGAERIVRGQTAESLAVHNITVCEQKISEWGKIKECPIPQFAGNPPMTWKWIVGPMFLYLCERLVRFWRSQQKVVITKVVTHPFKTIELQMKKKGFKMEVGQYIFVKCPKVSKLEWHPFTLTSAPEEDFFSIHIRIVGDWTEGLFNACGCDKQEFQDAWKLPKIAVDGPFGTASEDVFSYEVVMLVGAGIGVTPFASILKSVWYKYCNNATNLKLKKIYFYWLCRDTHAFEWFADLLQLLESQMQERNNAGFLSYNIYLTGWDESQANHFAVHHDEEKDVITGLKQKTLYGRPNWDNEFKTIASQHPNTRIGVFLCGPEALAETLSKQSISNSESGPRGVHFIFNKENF
Sequence of NADPH oxidase 5 (Homo sapiens) (Q96PH1 whole entry, looked up): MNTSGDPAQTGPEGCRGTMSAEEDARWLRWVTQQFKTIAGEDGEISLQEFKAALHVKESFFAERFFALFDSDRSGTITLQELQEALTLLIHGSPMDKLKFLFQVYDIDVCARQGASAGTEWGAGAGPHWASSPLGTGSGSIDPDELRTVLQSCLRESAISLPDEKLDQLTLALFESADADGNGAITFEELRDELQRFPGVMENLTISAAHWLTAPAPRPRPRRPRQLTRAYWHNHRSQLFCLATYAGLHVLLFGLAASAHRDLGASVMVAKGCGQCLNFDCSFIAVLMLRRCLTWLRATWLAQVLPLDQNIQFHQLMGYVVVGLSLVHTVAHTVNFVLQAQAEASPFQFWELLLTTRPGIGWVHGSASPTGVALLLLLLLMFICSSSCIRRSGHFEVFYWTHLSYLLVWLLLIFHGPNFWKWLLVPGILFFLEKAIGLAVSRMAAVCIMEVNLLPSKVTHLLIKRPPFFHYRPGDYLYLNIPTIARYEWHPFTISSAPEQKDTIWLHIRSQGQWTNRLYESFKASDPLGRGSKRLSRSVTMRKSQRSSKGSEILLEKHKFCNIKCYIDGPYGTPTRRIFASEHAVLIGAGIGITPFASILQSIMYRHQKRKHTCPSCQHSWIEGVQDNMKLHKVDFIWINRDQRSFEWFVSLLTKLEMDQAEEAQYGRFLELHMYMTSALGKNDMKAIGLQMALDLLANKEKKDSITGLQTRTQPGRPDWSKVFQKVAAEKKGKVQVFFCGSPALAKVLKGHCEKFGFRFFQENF
Sequence of NADPH oxidase 4 (Homo sapiens) (Q9NPH5 whole entry, looked up): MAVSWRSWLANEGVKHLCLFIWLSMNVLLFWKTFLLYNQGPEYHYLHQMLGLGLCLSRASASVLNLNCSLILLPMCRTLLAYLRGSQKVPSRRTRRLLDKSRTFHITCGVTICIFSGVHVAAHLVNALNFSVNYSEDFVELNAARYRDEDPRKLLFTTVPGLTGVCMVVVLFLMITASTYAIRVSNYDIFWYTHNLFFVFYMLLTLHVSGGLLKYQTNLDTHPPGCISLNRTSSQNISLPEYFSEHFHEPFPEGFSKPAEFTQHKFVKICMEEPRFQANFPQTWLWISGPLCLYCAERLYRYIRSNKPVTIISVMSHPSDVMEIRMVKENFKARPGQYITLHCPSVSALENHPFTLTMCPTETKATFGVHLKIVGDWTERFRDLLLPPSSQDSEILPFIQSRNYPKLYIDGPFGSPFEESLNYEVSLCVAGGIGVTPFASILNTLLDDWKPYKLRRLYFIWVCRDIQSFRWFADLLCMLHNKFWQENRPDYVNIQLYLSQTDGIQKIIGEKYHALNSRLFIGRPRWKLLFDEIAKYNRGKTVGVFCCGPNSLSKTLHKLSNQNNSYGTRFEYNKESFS
Sequence of Torsin-1A (Homo sapiens) (O14656 whole entry, looked up): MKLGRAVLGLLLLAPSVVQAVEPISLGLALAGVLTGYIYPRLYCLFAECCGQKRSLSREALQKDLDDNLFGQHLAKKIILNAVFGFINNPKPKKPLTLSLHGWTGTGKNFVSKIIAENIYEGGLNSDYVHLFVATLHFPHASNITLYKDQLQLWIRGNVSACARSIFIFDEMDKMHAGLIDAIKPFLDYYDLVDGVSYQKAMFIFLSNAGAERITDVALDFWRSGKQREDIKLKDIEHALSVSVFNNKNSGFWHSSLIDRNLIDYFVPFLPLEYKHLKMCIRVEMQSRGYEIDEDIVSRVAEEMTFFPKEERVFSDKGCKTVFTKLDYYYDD
Sequence of Streptavidin (Streptomyces avidinii) (P22629 whole entry, looked up): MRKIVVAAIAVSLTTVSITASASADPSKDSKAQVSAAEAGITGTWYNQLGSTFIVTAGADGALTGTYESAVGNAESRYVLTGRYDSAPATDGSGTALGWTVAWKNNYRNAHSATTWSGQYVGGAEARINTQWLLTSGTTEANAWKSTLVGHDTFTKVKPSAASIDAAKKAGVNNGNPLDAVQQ

For `CCOC(=O)[C@H](Cc1ccccc1)NC(=O)CCC1CC(OC(=O)NCCc2ccc(F)cc2)CC2(CCCC(COC(=O)NCC(c3ccccc3)c3ccccc3)O2)O1` (stereo not given in full), the composite z-score in [1] is 0.0879; in [6], 0.388; in assay [7] it was -0.248; with Torsin-1A (Homo sapiens) [8], -0.0715; in the assay with Torsin-1A (Homo sapiens) [9], 0.656; in assay [10] it was 0.719. The molecule also yielded a composite z-score in assay [12] of -0.144. The z-score in [2] is -0.792 (inactive); in [3], 0.338 (inactive); in assay [4], 0.286 (inactive); in assay [5] it was 1.23 (inactive); in assay [11], -0.455 (inactive); in assay [13], 14.2 (active). In addition, the z-score in [14] is 4.68 (inactive); in assay [15], -0.261 (inactive); in [16], 0.688 (inactive); in assay [17], -0.058; in assay [18], 0.0978 (inactive); in [19], -0.136 (inactive). The z-score in assay [20] was -0.234.
As to `COc1ccc(CCNC(=O)[C@@H]2c3ccccc3C(=O)N(c3ccc(C)cn3)[C@H]2c2ccc(CO)cc2)cc1`, the composite z-score in assay [1] was -0.657; in assay [6] it was -0.776; in assay [7], -0.253; with Torsin-1A (Homo sapiens) [8] it was -2.23; with Torsin-1A (Homo sapiens) [9], -1.76; in assay [10] it was -0.497. Further, in assay [12], the composite z-score is -0.06. In addition, the z-score in assay [2] is 0.569 (inactive); in [3], -0.456 (inactive); in assay [4] it was 0.648 (inactive); in [5], 0.459 (inactive); in [11] it was 0.119 (inactive); in [13] it was 2.45 (inactive). Also, the z-score in [14] is 0.478 (inactive); in assay [15], 0.414 (inactive); in [16], 0.401 (inactive); in [17], -0.0568; in assay [18], 0.0857 (inactive); in [19], -0.882 (inactive). In [20], the z-score was -2.5.
As to `COC(=O)C1=CCC(c2cccc(Cl)c2)O1` (stereo not given), the composite z-score in [1] was -0.241; in [6] it was -0.0713; in [7], 0.0742; in the assay with Torsin-1A (Homo sapiens) [8], 0.0026; with Torsin-1A (Homo sapiens) [9], -0.58; in assay [10], -0.534. This molecule displayed a composite z-score in assay [12] of -0.0111. Moreover, the z-score in assay [2] is -4.35 (inactive); in assay [3], -1.52 (inactive); in assay [4], 0.388 (inactive); in assay [5], -0.551 (inactive); in [11], -0.367 (inactive); in assay [13], 11.4 (active). The z-score in assay [14] was -0.39 (inactive); in assay [15], 0.784 (inactive); in assay [16] it was -0.963 (inactive); in [17], 0.61; in assay [18] it was -3.94 (inactive); in [19], -1.6 (inactive). In addition, the z-score in [20] was -4.15.
For the molecule `c1ccc(C2NCCc3c2[nH]c2ccccc32)cc1` (stereo not given), the composite z-score is -0.18 in assay [1]; -0.26 in [6]; -0.101 in [7]; 0.586 with Torsin-1A (Homo sapiens) [8]; 0.462 in the assay with Torsin-1A (Homo sapiens) [9]; -0.12 in [10]. The molecule also gave a composite z-score in [12] of 0.155. In addition, the z-score in assay [2] is -0.92 (inactive); in assay [3] it was -0.0191 (inactive); in [4], -0.253 (inactive); in assay [5], -1.11 (inactive); in assay [11], -1.78 (inactive); in [13] it was 1.07 (inactive). For the same molecule, the z-score in [14] is 0.709 (inactive); in assay [15], 0.806 (inactive); in assay [16] it was -0.0204 (inactive); in assay [17], -0.513; in [18], 0.943 (inactive); in [19], -0.561 (inactive). In addition, the z-score in assay [20] stood at 1.23.
